Records with an inconclusive call do not appear. Calls of active or inactive are those of the source.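 The calls were made as follows, unless noted: active = viability at or below 27.92% in each of two runs, the all-compound median minus 4 SD; inconclusive = no clear call, values can overlap the other calls; inactive = the rest.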
Columns and labels:
[1] = Her2 expression decrease, cell viability multiplex – SKBR3 breast tumor cells, AlphaScreen, ATP viability, primary screen (AID 461;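 active = Her2 level under about 52% in both replicate screens, with viability over 70% of control, limit read from the data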;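 as to Her2 level: lower value means less Her2 protein in the cells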;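 as to viability: percent of carrier control wells set as 100% viability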); details: SKBR3 Her2 protein level, 18-24 h, measured here: SKBR3 viability, ATP luminescence, at 10 µM
[2] = target: Receptor tyrosine-protein kinase erbB-2 (Homo sapiens) (UniProt P04626); assay: as above; details: 18-24 h, at 10 µM, stronger effect = lower value
Chain of Receptor tyrosine-protein kinase erbB-2 (Homo sapiens) (P04626 whole entry, looked up): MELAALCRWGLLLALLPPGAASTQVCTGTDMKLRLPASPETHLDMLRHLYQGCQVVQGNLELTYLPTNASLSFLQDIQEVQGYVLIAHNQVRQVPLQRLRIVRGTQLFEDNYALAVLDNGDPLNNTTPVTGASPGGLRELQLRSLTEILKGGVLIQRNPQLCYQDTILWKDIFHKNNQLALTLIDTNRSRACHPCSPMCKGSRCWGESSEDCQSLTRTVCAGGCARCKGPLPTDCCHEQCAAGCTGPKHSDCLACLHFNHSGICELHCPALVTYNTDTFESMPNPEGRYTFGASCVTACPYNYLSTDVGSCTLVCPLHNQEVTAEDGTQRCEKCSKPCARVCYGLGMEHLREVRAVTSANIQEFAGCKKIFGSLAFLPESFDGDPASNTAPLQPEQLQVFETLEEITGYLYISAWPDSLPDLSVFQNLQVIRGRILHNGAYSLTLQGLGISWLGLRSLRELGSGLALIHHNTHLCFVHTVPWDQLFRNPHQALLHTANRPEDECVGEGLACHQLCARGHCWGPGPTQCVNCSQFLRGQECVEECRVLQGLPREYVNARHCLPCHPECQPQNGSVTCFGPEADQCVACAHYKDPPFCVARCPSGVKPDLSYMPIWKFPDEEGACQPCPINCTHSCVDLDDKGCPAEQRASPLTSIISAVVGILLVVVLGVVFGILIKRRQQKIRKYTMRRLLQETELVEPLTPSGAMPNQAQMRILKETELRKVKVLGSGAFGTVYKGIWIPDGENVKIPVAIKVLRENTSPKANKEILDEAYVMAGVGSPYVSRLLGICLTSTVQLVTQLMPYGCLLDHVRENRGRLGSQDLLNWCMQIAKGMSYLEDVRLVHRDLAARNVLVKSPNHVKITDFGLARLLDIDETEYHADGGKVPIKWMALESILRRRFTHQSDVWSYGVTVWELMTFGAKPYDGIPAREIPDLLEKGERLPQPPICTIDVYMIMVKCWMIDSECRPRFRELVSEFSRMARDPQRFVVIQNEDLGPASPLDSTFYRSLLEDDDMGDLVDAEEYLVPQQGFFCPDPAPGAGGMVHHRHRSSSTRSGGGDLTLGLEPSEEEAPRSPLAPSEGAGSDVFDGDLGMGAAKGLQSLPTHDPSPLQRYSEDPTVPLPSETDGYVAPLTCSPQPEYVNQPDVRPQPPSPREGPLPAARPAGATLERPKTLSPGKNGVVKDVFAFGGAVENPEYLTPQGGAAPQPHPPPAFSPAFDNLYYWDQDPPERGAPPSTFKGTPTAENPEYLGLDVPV

[3] = reduced viability of SK-BR-3 breast cancer cells – cell-based, 24 h, human, pilot screen (AID 572;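 active = viability at or below 10% of carrier control in both of two separate runs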;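 also: compound exposure lasted between 18 and 24 h rather than exactly 24 h; 100% = carrier-treated control wells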); details: SK-BR-3 viability, CellTiter-Glo luminescence, at 10 µM, stronger effect = lower value
[4] = HUVEC growth inhibition – cell-based, human, primary screen (AID 575;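 active = viability at or below 30% in both replicate assays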;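 also: 100% = median of untreated cell wells with 0.1% DMSO on each plate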); details: HUVEC proliferation, CellTiter-Glo luminescence, 72 h; at 10 µM; stronger effect = lower value
[5] = H69AR cell proliferation blockers – human, duplicate replicates, primary screen (AID 580;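 active = viability at or under a set limit in both replicates, limit being median viability minus 3 SD, cut at about 48% in these data, passing the limit was not always enough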;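 also: 100% = mean luminescence of untreated wells and 0% = no signal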); details: H69AR lung tumor cells viability, ATP luminescence, 72 h; at 10 µM; stronger effect = lower value
[6] = MRP1 drug-resistance reversers in H69AR cells – cell-based, doxorubicin co-treatment, pilot screen (AID 601;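 active = viability loss from added drug above about 55%, and viability with drug at most 40%, in both replicates, limit read from the data, passing the limit was not always enough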); details: CellTiter-Glo, 72 h, at 10 µM; for differential viability (reversal): stronger effect = higher value
[7] = yeast transport mutant growth inhibition pilot in 384-well plates, post-Golgi transport modulator project (AID 636; in the data active = inhibition above about 31%); details: absorbance 615 nm, about 18 h, stronger effect = higher value
[8] = growth suppression of yeast trafficking mutant, preliminary HTS, modulators of trafficking downstream of Golgi apparatus project, 1536-format plate, OD 615 nm (AID 637; in the data active = inhibition above about 30%); details: yeast transport mutant growth, absorbance 615 nm, 18 h; stronger effect = higher value
[9] = S. cerevisiae growth inhibition in permissive medium (OD615), pilot counter-assay for S. cerevisiae lifespan shortening project, permissive growth control (AID 705;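 active = growth inhibition above 25% in both replicates, a cutoff set 3 SD above the mean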); details: OD615, 24 h, at 10 µM, stronger effect = higher value
[10] = S. cerevisiae growth inhibition in restrictive medium, OD615, pilot screen, restrictive growth control, yeast lifespan reduction project (AID 706;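 active = growth inhibition above a set limit, 3 SD over mean compound inhibition, in both replicates, cut at about 43% in these data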;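 also: modified DeaD lifespan yeast strain shifted to restrictive glucose medium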); details: OD615, 48 h, at 10 µM, stronger effect = higher value
[11] = doxorubicin toxicity protection in MRP-1 cells – H69AR cells, CellTiter-Glo, duplicate, MRP-1 activator project, pilot screen (AID 807;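 active = viability increase at or above a cutoff of the median across tested compounds plus 3 SD, cut at about 8.5% in these data, passing the limit was not always enough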;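 also: compound pretreatment 18-22 h then 72 h combined with doxorubicin; 0% = doxorubicin alone and 100% = vehicle without doxorubicin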); details: H69AR viability with doxorubicin, CellTiter-Glo luminescence; at 10 µM; stronger effect = higher value
[12] = viability of HCT116 without oncogenic beta-catenin – human colon tumor cells, pilot screen (AID 823;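 active = cell viability at or below a set limit in both duplicate runs, the limit being the all-compound median minus 4 SD, cut at about 23% in these data, passing the limit was not always enough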;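 also: 0% = wells killed by 20 µM Hyamine and 100% = untreated DMSO cell wells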); details: HCT116 beta-catenin knockout viability, CellTiter-Glo, 60 h; at 10 µM; stronger effect = lower value
[13] = viability of PTEN-null HCT116 cells – cell-based, HCT116 clonal line, CellTiter-Glo, pilot screen (AID 824); details: HCT116 PTEN-deleted viability, 60 h, at 10 µM, stronger effect = lower value;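 also: 0% = 20 µM Hyamine control and 100% = vehicle cell control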
[14] = RAM pathway blockade in budding yeast – dse1pr::URA3 reporter, 5-FOA selection, pilot screen (AID 869;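 active = inhibition over a set limit, the all-compound mean plus 3 SD, in both replicate runs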;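 also: 0% = DMSO wells with no growth and 100% = 10 µM 1-NA-PP1 with full growth; RAM network block rescues cells from 5-FOA so hits raise OD615 growth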); details: S. cerevisiae dse1pr::URA3 5-FOA growth, OD615, 2 d; at 10 µM; stronger effect = higher value; strain carries analog-sensitive mutant Cbk1 kinase
[15] = RAM signaling pathway blockade in yeast – S. cerevisiae, Pdr1DBD-CYC8 efflux-inhibited sensitized strain, primary screen (AID 1298;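 active = RAM network inhibition above 8.4% in each of two replicates, 3 SD over the compound average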;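 also: 0% = DMSO untreated cells without growth and 100% = 10 µM 1-NA-PP1 full growth; higher means more yeast growth rescued from 5-FOA killing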); details: S. cerevisiae cbk1-as DSE1-URA3 strain, 5-FOA growth OD615, 2 d; at 50 µM; stronger effect = higher value
[16] = H69AR cells + 2 uM doxorubicin, measured here: viability with 2 uM doxorubicin, stronger effect = lower value
[17] = H69AR cells, compound alone cytotoxicity

CCCSCCCNC(=O)Cn1cc2c(n1)CCC(C)C2 (stereo not drawn)
99.5%: viability [1]
98.8%: viability [6, 17]
inactive: Her2 level [2] 106% | viability [3] 99.5% | viability [4] 101% | viability [5] 98.8% | differential viability (reversal) ([6]; H69AR cells + 2 uM doxorubicin) 7.85% | inhibition [7] 4.49% | inhibition [8] -0.67% | growth inhibition [9] 3.59% | growth inhibition [10] 1.5% | viability increase [11] -0.9% | viability [12] 102% | viability [13] 95.7% | inhibition [14] 0.775% | RAM network inhibition [15] 1.33%
91%: viability [6, 16]

CCOC(=O)N1CCC(NC(=O)CN2C(=O)CCSc3ccccc32)CC1
96.5%: viability [1]
96.6%: viability [6, 16]
93.1%: viability [6, 17]
inactive: Her2 level [2] 97.5% | viability [3] 96.5% | viability [4] 87.5% | viability [5] 93.1% | differential viability (reversal) ([6]; H69AR cells + 2 uM doxorubicin) -3.45% | inhibition [7] -1.87% | inhibition [8] -1.15% | growth inhibition [9] 5.44% | growth inhibition [10] -4.73% | viability increase [11] 1.02% | viability [12] 106% | viability [13] 101% | inhibition [14] 2.65% | RAM network inhibition [15] -0.42%

O=C(O)C1C2C=CC3(CN(C4CCCC4)C(=O)C13)O2 (stereo not drawn)
93.1%: viability [6, 16]
83.7%: viability [6, 17]
101%: viability [1]
inactive: Her2 level [2] 100% | viability [3] 101% | viability [4] 100% | viability [5] 83.7% | differential viability (reversal) ([6]; H69AR cells + 2 uM doxorubicin) -9.36% | inhibition [7] -7.07% | inhibition [8] -4.83% | growth inhibition [9] 1.69% | growth inhibition [10] 2.54% | viability increase [11] -0.64% | viability [12] 104% | viability [13] 95.5% | inhibition [14] 2.34% | RAM network inhibition [15] -0.17%

COc1cccc(-c2cc(C(F)(F)F)nc(NCc3ccco3)n2)c1
87.7%: viability [6, 16]
inactive: Her2 level [2] 94.5% | viability [3] 108% | viability [4] 61.6% | viability [5] 95.8% | differential viability (reversal) ([6]; H69AR cells + 2 uM doxorubicin) 8.14% | inhibition [7] -5.27% | inhibition [8] -1.48% | growth inhibition [9] 0.4% | growth inhibition [10] 18% | viability increase [11] -3.81% | viability [12] 70.9% | viability [13] 67.6% | inhibition [14] 2.38% | RAM network inhibition [15] 8.17%
108%: viability [1]
95.8%: viability [6, 17]

CN1CCN(Cc2nc3c(c(=O)[nH]c(=O)n3C)n2CCc2ccccc2)CC1
inactive: Her2 level [2] 96% | viability [3] 82% | viability [4] 91.2% | viability [5] 93% | differential viability (reversal) ([6]; H69AR cells + 2 uM doxorubicin) -4.29% | inhibition [7] -6% | inhibition [8] -5% | growth inhibition [9] -4.41% | growth inhibition [10] 1.98% | viability increase [11] -4.22% | viability [12] 92% | viability [13] 93.5% | inhibition [14] 0.565% | RAM network inhibition [15] 1.56%
93%: viability [6, 17]
97.2%: viability [6, 16]
82%: viability [1]

Cc1nc2ccccc2c2oc(C(=O)NCCCN3CCCC3=O)cc12
inactive: Her2 level [2] 97.5% | viability [3] 91% | viability [4] 84.3% | viability [5] 91.8% | differential viability (reversal) ([6]; H69AR cells + 2 uM doxorubicin) 13.9% | inhibition [7] -5.73% | inhibition [8] -2.62% | growth inhibition [9] -0.475% | growth inhibition [10] -1.4% | viability increase [11] -1.47% | viability [12] 94.5% | viability [13] 96.8% | inhibition [14] 1.9% | RAM network inhibition [15] 6.62%
91.8%: viability [6, 17]
77.9%: viability [6, 16]
91%: viability [1]

COc1ccc(C(=O)NCC(=O)NC2=NCCS2)cc1
102%: viability [6, 17]
91%: viability [6, 16]
100%: viability [1]
inactive: Her2 level [2] 104% | viability [3] 100% | viability [4] 120% | viability [5] 102% | differential viability (reversal) ([6]; H69AR cells + 2 uM doxorubicin) 10.7% | inhibition [7] -4.67% | inhibition [8] 0.33% | growth inhibition [9] -1.83% | growth inhibition [10] -4.44% | viability increase [11] -1.93% | viability [12] 102% | viability [13] 98.1% | inhibition [14] 1.56% | RAM network inhibition [15] 2.03%

COc1ccccc1C(=O)OCn1nnc2ccccc2c1=O
96.5%: viability [1]
115%: viability [6, 16]
99.5%: viability [6, 17]
inactive: Her2 level [2] 98% | viability [3] 96.5% | viability [4] 78.8% | viability [5] 99.5% | differential viability (reversal) ([6]; H69AR cells + 2 uM doxorubicin) -15.4% | inhibition [7] -4.27% | inhibition [8] 1.17% | growth inhibition [9] -11.2% | growth inhibition [10] -10.4% | viability increase [11] -0.53% | viability [12] 95% | viability [13] 91.2% | inhibition [14] 0.655% | RAM network inhibition [15] 0.92%

CCN(CC)C(=O)COc1ccc2oc(C)c(C(=O)OC(C)C)c2c1
83%: viability [1]
74.1%: viability [6, 17]
78.8%: viability [6, 16]
inactive: Her2 level [2] 104% | viability [3] 83% | viability [4] 91.4% | viability [5] 74.1% | differential viability (reversal) ([6]; H69AR cells + 2 uM doxorubicin) -4.69% | inhibition [7] -1.69% | inhibition [8] -6% | growth inhibition [9] -11.4% | growth inhibition [10] -9.19% | viability increase [11] -6.09% | viability [12] 84.2% | viability [13] 84.8% | inhibition [14] 1.08% | RAM network inhibition [15] 7.42%

Source: PubChem BioAssay
